Reference: PubChem BioAssay (EPA / NIEHS)
Calls of active or inactive are those of the source. How the source made its calls: active means hit-call score of the fitted dose curve at least 0.9, where 1 is the maximum; inactive means score below 0.9.

Key:
[1] = read-out: TIMP metallopeptidase inhibitor 2 (TIMP2), TIMP2 (gene 7077); test: BSK_KF3CT_TIMP2: BioMAP Diversity Plus: KF3CT Assay for TIMP metallopeptidase inhibitor 2 (TIMP2) Biomarker Activity (AID 2283071); details: primary human keratinocytes with fibroblasts; actives raise or lower the signal
Method in brief: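 ELISA readout of TIMP-2 in keratinocyte plus foreskin fibroblast co-cultures (human skin primary cells), 24 h post-dose. Gain or loss of signal fitted relative to DMSO.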

[2] = read-out: Transforming growth factor beta 1 (TGFb1), TGFB1 (gene 7040); test: BSK_KF3CT_TGFb1: BioMAP Diversity Plus: KF3CT Assay for Transforming growth factor beta 1 (TGFb1) Biomarker Activity (AID 2283072); details: primary human keratinocytes with fibroblasts; actives raise or lower the signal
Method in brief: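 Read-out: ELISA for TGF-b1 in keratinocyte/foreskin fibroblast human skin co-culture, 24 h after dosing; bidirectional curve fit vs DMSO baseline; gain or loss of signal scored.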

[3] = read-out: C-C motif chemokine 2 (Homo sapiens) (UniProt P13500); test: BSK_KF3CT_MCP1: BioMAP Diversity Plus: KF3CT Assay for Monocyte Chemoattractant Protein 1 (MCP1/CCL2) Biomarker Activity (AID 2283073); details: primary human keratinocytes with fibroblasts; actives raise or lower the signal
Method in brief: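 Human keratinocyte plus foreskin fibroblast primary co-culture exposed to chemical for 24 h. MCP-1 levels measured by ELISA. Bidirectional curve fitting relative to DMSO negative control as baseline.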

[4] = read-out: CD40, CD40 (gene 958); test: BSK_LPS_CD40: BioMAP Diversity Plus: LPS Assay for CD40 Biomarker Activity (AID 2283076); details: primary human HUVEC with PBMC; actives raise or lower the signal
Method in brief: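 Primary human umbilical vein endothelial cells co-cultured with peripheral blood mononuclear cells, LPS-stimulated, were dosed with chemical and read 24 h later. CD40 levels were measured by ELISA and fitted bidirectionally against DMSO as negative control and baseline.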

[5] = read-out: E-selectin (Homo sapiens) (UniProt P16581); test: BSK_LPS_Eselectin: BioMAP Diversity Plus: LPS Assay for Eselectin Biomarker Activity (AID 2283077); details: primary human HUVEC with PBMC; actives raise or lower the signal
Method in brief: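 Human umbilical vein endothelial cells co-cultured with peripheral blood mononuclear cells under LPS stimulation; E-selectin measured by ELISA 24 h after chemical dosing. Activity fitted bidirectionally against DMSO as negative control and baseline.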

[6] = read-out: Interleukin-8 (IL8), CXCL8 (gene 3576); test: BSK_LPS_IL8: BioMAP Diversity Plus: LPS Assay for Interleukin-8 (IL8) Biomarker Activity (AID 2283078); details: primary human HUVEC with PBMC; actives raise or lower the signal
Method in brief: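 Human umbilical vein endothelial cells co-cultured with PBMC were stimulated with LPS; IL-8 levels were measured by ELISA 24 h after chemical dosing. Activity was fitted bidirectionally against DMSO as negative control and baseline.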

[7] = BSK_LPS_SRB: Viability Assessment in the BioMAP Diversity Plus: LPS Assay (AID 2283079); details: primary human HUVEC with PBMC;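 further: total protein by sulforhodamine B absorbance as a cytotoxicity measure; measured one day after compound addition; fitted in both directions against DMSO so loss or gain of signal counts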
Method in brief: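 Human umbilical vein endothelial cells co-cultured with PBMC (LPS system) were dosed for 24 h. Total protein was stained with 0.1% sulforhodamine B after 10% TCA fixation, read at 560 nm, and fitted bidirectionally against DMSO baseline.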

[8] = read-out: Interleukin-1 alpha (IL1a), IL1A (gene 3552); test: BSK_LPS_IL1a: BioMAP Diversity Plus: LPS Assay for Interleukin-1 alpha (IL1a) Biomarker Activity (AID 2283080); details: primary human HUVEC with PBMC; actives raise or lower the signal
Method in brief: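 Human umbilical vein endothelial cells co-cultured with peripheral blood mononuclear cells were LPS-stimulated and exposed to test chemicals for 24 h. IL-1 alpha was quantified by ELISA, with bidirectional curve fitting against DMSO as the negative control and baseline.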

[9] = BSK_LPS_PGE2: BioMAP Diversity Plus: LPS Assay for Prostaglandin E2 (PGE2) Biomarker Activity (AID 2283082); details: primary human HUVEC with PBMC; actives raise or lower the signal;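 on AC50: secreted prostaglandin E2 measured by ELISA in LPS-stimulated co-culture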
Method in brief: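 ELISA read-out of PGE2 from human umbilical vein endothelial cells co-cultured with peripheral blood mononuclear cells under LPS, 24 h post-dose. Gain or loss of signal scored relative to DMSO baseline.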

[10] = read-out: Macrophage colony-stimulating factor (MCSF), CSF1 (gene 1435); test: BSK_LPS_MCSF: BioMAP Diversity Plus: LPS Assay for Macrophage colony-stimulating factor (MCSF) Biomarker Activity (AID 2283083); details: primary human HUVEC with PBMC; actives raise or lower the signal
Method in brief: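 Human umbilical vein endothelial cells co-cultured with peripheral blood mononuclear cells were exposed to compound for 24 h. M-CSF levels were measured by ELISA, and bidirectional curve fitting used DMSO as the negative control and baseline.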

[11] = read-out: Tumor necrosis factor (Homo sapiens) (UniProt P01375); test: BSK_LPS_TNFa: BioMAP Diversity Plus: LPS Assay for Tumour Necrosis Factor alpha (TNFa) Biomarker Activity (AID 2283085); details: primary human HUVEC with PBMC; actives raise or lower the signal;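 on AC50: TNFa protein level quantified by ELISA in the co-culture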
Method in brief: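 HUVEC/PBMC co-culture, LPS-stimulated; 24 h post-dose; TNFa by ELISA; gain or loss of signal fitted bidirectionally vs DMSO baseline.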

[12] = read-out: Vascular cell adhesion molecule 1 (VCAM1), VCAM1 (gene 7412); test: BSK_LPS_VCAM1: BioMAP Diversity Plus: LPS Assay for Vascular cell adhesion molecule 1 (VCAM1) Biomarker Activity (AID 2283086); details: primary human HUVEC with PBMC; actives raise or lower the signal
Method in brief: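 ELISA read-out of VCAM-1 at 24 h post-dosing in an LPS-driven HUVEC/PBMC primary human co-culture; gain or loss of signal fitted bidirectionally against DMSO baseline. Cytotoxicity tracked in parallel cultures by SRB total-protein staining.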

[13] = read-out: CD38, CD38 (gene 952); test: BSK_SAg_CD38: BioMAP Diversity Plus: SAg Assay for CD38 Biomarker Activity (AID 2283087); details: primary human HUVEC with PBMC; actives raise or lower the signal
Method in brief: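 Measures CD38 on a human endothelial/PBMC co-culture driven by SEB and TSST-1, 24 h after compound exposure, using ELISA with fluorescence detection; DMSO defines baseline for bidirectional curve fitting.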

[14] = read-out: CD40, CD40 (gene 958); test: BSK_SAg_CD40: BioMAP Diversity Plus: SAg Assay for CD40 Biomarker Activity (AID 2283088); details: primary human HUVEC with PBMC; actives raise or lower the signal
Method in brief: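 Human umbilical vein endothelial cells co-cultured with PBMC; CD40 levels measured by ELISA with fluorescence read-out 24 h after chemical dosing. Gain or loss of signal fitted bidirectionally against DMSO baseline.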

[15] = read-out: CD69, CD69 (gene 969); test: BSK_SAg_CD69: BioMAP Diversity Plus: SAg Assay for CD69 Biomarker Activity (AID 2283089); details: primary human HUVEC with PBMC; actives raise or lower the signal;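 on AC50: cell surface CD69 protein quantified by ELISA with fluorescence detection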
Method in brief: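 HUVEC co-cultured with PBMC were dosed with chemical, and CD69 was measured by ELISA with fluorescence read-out 24 h later. Bidirectional curve fitting used DMSO as negative control and activity baseline.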

[16] = read-out: Monocyte Chemoattractant Protein-1 (MCP1), CCL2 (gene 6347); test: BSK_SAg_MCP1: BioMAP Diversity Plus: SAg Assay for Monocyte Chemoattractant Protein-1 (MCP1) Biomarker Activity (AID 2283090); details: primary human HUVEC with PBMC; actives raise or lower the signal
Method in brief: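 Values derive from bidirectional fitting of ELISA-measured MCP1 against DMSO controls. Readings were taken 24 h after dosing human vascular endothelial cells co-cultured with peripheral blood mononuclear cells under superantigen stimulation.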

[17] = read-out: urokinase plasminogen activator (uPA), PLAU (gene 5328); test: BSK_KF3CT_uPA: BioMAP Diversity Plus: KF3CT Assay for urokinase plasminogen activator (uPA) Biomarker Activity (AID 2283075); details: primary human keratinocytes with fibroblasts; actives raise or lower the signal
Method in brief: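 Values derive from bidirectional fitting against DMSO controls. Keratinocyte/foreskin fibroblast co-cultures received chemical; 24 h later uPA was detected by ELISA, with SRB total-protein staining in parallel wells for overt cytotoxicity.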

[18] = read-out: Monocyte Chemoattractant Protein-1 (MCP1), CCL2 (gene 6347); test: BSK_LPS_MCP1: BioMAP Diversity Plus: LPS Assay for Monocyte Chemoattractant Protein-1 (MCP1) Biomarker Activity (AID 2283081); details: primary human HUVEC with PBMC; actives raise or lower the signal;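 on AC50: secreted MCP-1 protein quantified by ELISA in culture supernatant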
Method in brief: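 HUVEC plus PBMC co-culture (human primary cells, LPS system) exposed to test chemical for 24 h; MCP-1 measured by ELISA. Bidirectional curve fitting against DMSO baseline; parallel SRB total-protein staining flags overt cytotoxicity.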

[19] = read-out: Tissue Factor, F3 (gene 2152); test: BSK_LPS_TissueFactor: BioMAP Diversity Plus: LPS Assay for Tissue Factor Biomarker Activity (AID 2283084); details: primary human HUVEC with PBMC; actives raise or lower the signal
Method in brief: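 Human umbilical vein endothelial cells co-cultured with peripheral blood mononuclear cells were dosed and stimulated with LPS. Cell-surface CD142 was quantified by ELISA at 24 h. Activity was fitted bidirectionally against DMSO baseline.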

Measured: AC50

E-selectin (Homo sapiens), sequence (P16581 whole entry, looked up): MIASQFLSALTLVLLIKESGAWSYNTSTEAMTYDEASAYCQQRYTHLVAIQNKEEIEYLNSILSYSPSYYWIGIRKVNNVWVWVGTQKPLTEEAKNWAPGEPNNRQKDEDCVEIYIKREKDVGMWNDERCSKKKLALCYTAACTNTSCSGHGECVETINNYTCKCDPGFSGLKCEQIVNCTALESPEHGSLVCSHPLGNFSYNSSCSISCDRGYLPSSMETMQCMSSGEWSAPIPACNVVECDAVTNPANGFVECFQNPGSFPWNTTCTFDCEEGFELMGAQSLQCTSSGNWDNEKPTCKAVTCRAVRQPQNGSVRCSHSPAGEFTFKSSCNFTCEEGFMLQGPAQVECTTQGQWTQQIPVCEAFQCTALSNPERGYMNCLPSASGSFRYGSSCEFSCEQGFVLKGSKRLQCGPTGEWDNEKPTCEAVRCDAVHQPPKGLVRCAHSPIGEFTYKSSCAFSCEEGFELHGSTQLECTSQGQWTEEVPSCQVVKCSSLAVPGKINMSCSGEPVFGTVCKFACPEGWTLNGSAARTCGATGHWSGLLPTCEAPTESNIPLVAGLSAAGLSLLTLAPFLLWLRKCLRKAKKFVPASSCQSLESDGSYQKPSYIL
Tumor necrosis factor (Homo sapiens), sequence (P01375 whole entry, looked up): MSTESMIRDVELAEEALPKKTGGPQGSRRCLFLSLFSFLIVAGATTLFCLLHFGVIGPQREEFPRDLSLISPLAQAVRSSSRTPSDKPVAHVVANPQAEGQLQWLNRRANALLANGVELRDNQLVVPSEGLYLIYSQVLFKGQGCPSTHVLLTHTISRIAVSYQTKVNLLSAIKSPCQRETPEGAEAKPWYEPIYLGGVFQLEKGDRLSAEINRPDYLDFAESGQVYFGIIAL

CCCCOC(=O)c1ccc(O)cc1
inactive: [1] | [2] | [3] | [4] | [5] | [6] | [7] | [8] | [10] | [11] | [12] | [13] | [14] | [15] | [16]
active: [9] 20 µM

O=CCCCC=O
inactive: [4] | [5] | [6] | [7] | [9] | [13] | [15] | [16]
active: [1] 26.2 µM | [2] 29.6 µM | [3] 32 µM | [17] 32 µM | [8] 32.9 µM | [10] 37.3 µM | [11] 32.7 µM | [12] 33 µM | [14] 29.8 µM

CN(C)c1ccc(C(=C2C=CC(=[N+](C)C)C=C2)c2ccc(N(C)C)cc2)cc1
active: [1] 1.29 µM | [2] 0.595 µM | [3] 3.97 µM | [17] 2.85 µM | [4] 0.438 µM | [5] 0.355 µM | [6] 1.26 µM | [7] 7.67 µM | [8] 0.147 µM | [9] 1.13 µM | [11] 1.46 µM | [12] 2.51 µM | [14] 0.534 µM | [15] 0.582 µM | [16] 0.325 µM

CCCCCCCCOC(=O)c1cc(O)c(O)c(O)c1
active: [1] 13.2 µM | [2] 8.45 µM | [3] 27.4 µM | [5] 36.6 µM | [6] 24.6 µM | [7] 25.6 µM | [8] 20 µM | [18] 26.7 µM | [9] 5.32 µM | [19] 32.4 µM | [11] 32.3 µM | [12] 30.6 µM | [14] 14.8 µM | [15] 16.6 µM | [16] 20 µM

CC[C@@H]1C[C@H](N(Cc2cc(C(F)(F)F)cc(C(F)(F)F)c2)C(C)=O)c2cc(C(F)(F)F)ccc2N1C(=O)OC(C)C
inactive: [1] | [2] | [3] | [17] | [4] | [5] | [6] | [7] | [8] | [9] | [10] | [11] | [12] | [14] | [15] | [16]

c1ccc2n[nH]nc2c1
inactive: [1] | [2] | [3] | [17] | [4] | [5] | [6] | [7] | [8] | [9] | [11] | [12] | [13] | [14] | [15] | [16]

Cc1ccc2oc(CN(Cc3ccccc3)C(=O)Nc3c(F)cc(F)cc3F)c(-c3ccc(Cl)cc3)c2c1
inactive: [2] | [3] | [17] | [4] | [5] | [6] | [7] | [8] | [18] | [9] | [19] | [11] | [12] | [14] | [15] | [16]
active: [1] 26.4 µM
